In PubChem BioAssay AID1259336 (Sattelle Laboratory, UCL Respiratory, Division of Medicine, …, 2017):
Values without a mark were called inactive. Activity calls are given as the source filed them. Cut-off read from the data, not from the text of the source: active = log2 fold change growth below about -1.8; inactive = the rest.

Assay: C. elegans growth inhibition, whole organism, log2 fold change (AID 1259336);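 note: growth scored by imaging after five days at 20 °C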
Conditions: anthelmintic screen, stronger effect = lower value

SMILES	log2 fold change growth
CNC(=O)CNc1nc(-c2ccccn2)nc2scc(-c3ccccc3)c12	0.152
COc1ccc2nc(C)cc(OCC(=O)NCc3ccccc3)c2c1	0.118
CC(C)c1ncc(-c2ccncc2)c(C2CCC(CNC(=O)c3cccnc3)CC2)n1 (stereo unspecified)	-0.0296
COc1ccc(-c2nn(C(C)C)c3ncnc(N)c23)cc1OC	0.278
Nc1ncnc2c1ncn2C[C@@H](O)[C@@H](O)C(=O)O	-0.0899
c1ccc(Oc2ccc(-c3cc(C4CCOCC4)[nH]n3)cc2)cc1	-0.254
COC(=O)c1c(NC(=O)c2c(F)c(F)c(F)c(F)c2F)sc2c1CCCCC2	0.243
Cc1nnc(NCc2cccc(Cl)c2)c2ccccc12	0.138
Clc1cccc(CO[C@H]2CCc3ccccc3[C@@H]2n2ccnn2)c1	0.571
COc1cccc(OCC(=O)c2ccc(Br)cc2)c1	-0.945
CNC(=O)[C@@H]1Cc2ccccc2N1C(=O)Cc1ccc(F)cc1	0.145
COc1ccc(-c2cnc3cnc(-c4cccc(OC(C)C)c4)cn23)cc1	-0.137
FC(F)(F)c1cnc(Sc2nnc(-c3ccncc3)o2)c(Cl)c1	-0.0782
COc1cc(NC(=O)Cc2nn(C)c(=O)c3ccccc23)ccc1Cl	0.419
COc1cccc(-n2nnnc2S(=O)(=O)Cc2ccccc2)c1	0.034
CC1=Nc2ccc(Cl)cc2[C@@](O)(c2ccc(C)cc2)N1CCN1CCCCC1	0.034
Cc1cc(NCC(C)C)c2[nH]nc(-c3ccccc3)c2n1	0.0984
NCCC[C@@](N)(C(=O)O)C(F)F	0.109
NS(=O)(=O)c1cccc(-c2ccc3ncc(N4CCOCC4)nc3c2)c1	-0.363
C[C@@H]1[C@H](O)[C@@H](C)C=CC=CC=CC=CC=CC=CC=C[C@H](O[C@@H]2O[C@H](C)[C@@H](O)[C@H](N)[C@@H]2O)C[C@@H]2O[C@](O)(C[C@@H](O)C[C@@H](O)[C@H](O)CC[C@H](O)C[C@@H](O)CC(=O)O[C@H]1C)C[C@H](O)[C@H]2C(=O)O	0.0153
C[C@H](c1ccc2c(c1)CCCC2)N(C)c1ncc2c(N)nc(N)nc2n1	0.0756
Cc1cc(C(=O)Nc2ccc(-c3ccccc3)cc2)no1	-3.09 (active)
Nc1nc(N)c2c3c(sc2n1)CN(Cc1ccccc1)CC3	0.456
Clc1ccc(-n2cc(COc3ccnc4ccccc34)nn2)cc1	-5.7 (active)
CCOc1ccc(-c2nc(NC(=O)CS(=O)(=O)c3ccccc3)sc2C)cc1	-1.31
CC(=O)Oc1ccccc1C(=O)Nc1ncc([N+](=O)[O-])s1	0.253

SMILES	log2 fold change growth
COc1ccccc1[C@H](C)NCC(=O)Nc1cc(C(F)(F)F)ccc1Cl	0.142
CCc1ccc([C@@H](NCc2nc(N)nc(N(C)C)n2)C(C)C)cc1	0.433
COc1cc(-c2cc(-c3ccc(S(C)(=O)=O)cc3)cnc2N)ccc1O	-0.318
COc1ccc(-c2nnc3ccc(-c4cccc(C(C)C)c4)cn23)cc1OC	-0.151
O=C1[C@@H](Oc2ccccc2)[C@@H](c2ccc(Cl)cc2)N1CCn1cnc2c(NCc3ccccc3)ncnc21	-0.167
CC[C@H](Sc1nc2ccccc2o1)C(=O)Nc1nnc(C)s1	0.272
c1coc(CNc2nc(N3CCCCC3)nc3ccccc23)c1	-0.141
CC(C)(C)C(=O)N(CCCCCCN1C[C@H](O)[C@@H](O)[C@H](O)[C@H]1CO)C1CCCCCC1	-0.767
CCN(CC)CCCN1CCN(C(=O)c2cccc(-c3noc(C(F)(F)F)n3)c2)CC1	-0.0333
CC(C)(C)OC(=O)N1CCN(c2cc(-c3ccc(Oc4ccccc4)cc3)[nH]n2)CC1	-0.56
CCN(CC)CCCCCCNc1cc(OC)cc2c(C)ccnc12	-0.053
CCCn1c(CNc2ccccc2O)nc2ccccc21	0.228
Cc1nc(-c2ccccn2)nc(N2CC[C@H](Cc3ccccc3)C2)c1Cl	-1.52
CCCCS(=O)(=O)Nc1ccc2cnn(C)c2c1	0.414
COc1cccc(OC)c1C(=O)Nc1ccc(Cl)c(-c2nc3ccccc3s2)c1	-0.202
Cc1cccc(-c2nc(Nc3ccncn3)c3sccc3n2)n1	0.438
O=C(C1CCN(c2nnnn2-c2ccccc2)CC1)N1CCc2ccccc2C1	-0.288
CC1(O)CC(c2nc(-c3ccc4ccc(-c5ccccc5)nc4c3)c3c(N)nccn23)C1 (stereo unspecified)	-0.23
CC[C@H](Sc1nc2ccccc2o1)C(=O)Nc1nccs1	-0.397
CCc1nc2ccccc2n1C[C@H](O)COc1cc(C)ccc1Cl	0.0644
O=C(NCc1ccco1)N1CCN(Cc2ccc(Cl)s2)CC1	0.334
CCOc1ccc(-c2nc(CNCCc3ccc(F)cc3)cs2)cc1	0.153
CC(C)NCC(=O)Nc1cccc(C(=O)Nc2cccc(C(F)(F)F)c2)c1	0.0022
CC1(C)Cc2c(c(N3CCOCC3)nc3snc(Br)c23)CO1	0.562
COc1ccc2nccc(NC(=O)C3CCN(CCc4ccc(Cl)cc4)CC3)c2n1	0.423
Nc1nc2ccc(-c3cncc(Oc4ccc(F)cc4)c3)cc2[nH]1	0.264

SMILES	log2 fold change growth
Cc1cc(NC(=O)c2ccc(S(=O)(=O)N(Cc3ccccc3)C(C)C)cc2)no1	-0.0868
Cc1cc(C(=O)Nc2cnn(Cc3ccc(Cl)cc3Cl)c2)no1	0.545
Clc1ccc(CN2CCN(C3=NCCN3)CC2)cc1Cl	0.0846
COC(=O)c1c(NC(=O)c2cc3ccccc3oc2=O)sc2c1CCN(Cc1ccccc1)C2	-0.125
Cc1cc(NC(=O)c2ccc(Oc3ccc(Cl)cc3O)o2)no1	0.201
CCNC(=O)[C@H](C)Nc1nc(-c2cccnc2)nc2sc(C)c(C)c12	0.136
Cc1ccc(S(=O)(=O)N2CCN(C(=O)c3cc(-c4ccccc4)n[nH]3)CC2)cc1	-0.371
O=C(Nc1cccc(-c2ccc(NCCCN3CCCC3)nc2)c1)c1ccccc1	0.467
COc1ccc(CCN2CCC(NCc3cccc(N(C)C)c3)CC2)cc1	0.27
CCC(=O)Nc1ccccc1C(=O)Nc1ccccn1	0.194
c1ccc2c(c1)CN(CC1CC1)CC1(CCN(Cc3c[nH]c4cnccc34)CC1)O2	0.264
COc1ccc(N(CCc2cccc(C)n2)C(C)=O)cc1	0.0749
CCc1ccc(S(=O)(=O)Nc2cc(CN3CCN(CCC(C)C)CC3)ccc2C)cc1	0.554
Cc1cc(NCCc2ccccc2)nc(/N=C(\N)Nc2ccc(Cl)cc2)n1	0.186
CS(=O)(=O)c1cccc(-c2cnc3[nH]cc(-c4ccc(CCC(=O)O)cc4)c3c2)c1	0.172
COc1ccc(Nc2ccccc2NC(=O)c2ccc(=O)[nH]c2)cc1	-0.31
CCOC(=O)NC(=O)c1ccsc1NC(=O)c1nc2ccccc2s1	-3.88
CN1CCN(S(=O)(=O)c2ccc(-c3ccc4c(Nc5ccc6n[nH]nc6c5)ccnc4c3)cc2)CC1	-0.667
CCc1nc2ccc(Cl)cn2c1C(=O)NCc1ccc(N2CCC(c3ccc(OC(F)(F)F)cc3)CC2)cc1	-0.0431
c1cc(C2=NCCN2)cc(-c2cc(-c3ccc(C4=NCCN4)cc3)no2)c1	0.193
CN1CCN(S(=O)(=O)c2ccc(-c3ccc4c(Nc5ncc(Cl)cn5)ccnc4c3)cc2)CC1	0.346
Cc1cccc(NC(=O)c2cc(S(=O)(=O)N(C)c3ccc(F)cc3)ccc2Cl)n1	-0.21
O=C(NCc1ccoc1)N1CCN(Cc2ccc3c(c2)OCO3)CC1	0.212
N[C@@H](CC(=O)c1ccc(Cl)cc1Cl)C(Cl)(Cl)Cl	-0.444
